In PubChem BioAssay AID1259343 (VanderVen Lab, College of Veterinary Medicine, Cornell …, 2017) one finds inhibition data, which are given here for 102 compounds.

SMILES strings stand for the structures. Out of some 6,200 compounds screened, about 2,900 (47%) were called active. No stated cut-off is given here; in the data, active means inhibition above about 50%; inactive means the rest. The set was probably picked from earlier hits. This is one part of the list.

A short description of this assay: Mycobacterium tuberculosis growth inhibition, primary screen (AID 1259343). The conditions noted are these: inhibition: at 10 µM, stronger effect = higher value; outcome: 10 uM.
For the compound `Nc1ccc2nc(SCc3ccc(F)cc3)sc2c1`, the inhibition (in general, the relative decrease from the control value, in per cent) was 16.7% (inactive).

Turning to `CSc1nc2c(c(=O)n(C)c(=O)n2C)n1CCCc1ccccc1`, the inhibition is 28.2% (inactive).

As to `CN(CC1=CC[C@H]2C[C@@H]1C2(C)C)Cc1nnc(-c2ccccc2)o1`, the inhibition is 39% (inactive).

For the compound `CCc1ccc(N2C(=O)/C(=C/c3cc(C)n(-c4ccc(C(=O)O)cc4)c3C)C(=O)NC2=S)cc1`, the inhibition is 34.2% (inactive).

On to `Cn1ccc(NS(=O)(=O)/C=C/c2ccc(Cl)cc2)n1`, for which the inhibition was 41.7% (inactive).

Regarding `Cc1cccc(Cn2nc(-c3ccc(F)cc3)c3sc(C)nc3c2=O)c1`, the inhibition was 94% (active).

Take `O=C(CSc1ncnc2c1oc1ccccc12)Nc1ccc2c(c1)OCO2`: the inhibition is 47.2% (inactive).

For `Fc1ccc(NN=Cc2ccc3c(c2)OCO3)c(F)c1`, the inhibition was 81.8% (active).

Turning to `O=C1N(c2ccc(Cl)cc2)C(c2ccc3c(c2)OCO3)C1(F)F` (configuration not stated), the inhibition is 78.8% (active).

Take `CC1(C)C2CCC1(C)C(Nc1ncnc3sccc13)C2` (configuration not stated): the inhibition is 41.4% (inactive).

Regarding `O=c1c(Oc2ccc(F)cc2)coc2cc(O)ccc12`, the inhibition was 103% (active).

As for `Cc1ccc(OCc2cc(C(=O)NC(C)c3nc(-c4ccccc4)no3)no2)cc1C` (configuration not stated), the inhibition is 23% (inactive).

For `O=C(NCCOc1ccccc1F)C12CC3CC(CC(C3)C1)C2`, the inhibition is 31.1% (inactive).

As for `CC(C)(C)OC(=O)N1CCc2cc(NC(=O)C(=O)NC3CC3)ccc21`, the inhibition is 74.5% (active).

On to `CCc1ccc(NC(=O)N2CCN(c3nc(-c4ccc(Cl)cc4)nc(C)c3C)CC2)cc1`, for which the inhibition was 28.1% (inactive).

For `CC(=O)O[C@@H]1C[C@@]2(C)[C@H](c3ccoc3)C[C@H]3O[C@]32[C@]2(C)C(=O)C(O)=C3C(C)(C)C(=O)C=C[C@]3(C)C12` (some centres not stated), the inhibition was 94.8% (active).

As for `C=CCNC(=S)Nc1ccc(Cl)c(Cl)c1`, the inhibition was 21.1% (inactive).

On to `Nc1ccc(-n2cccc2C(=O)O)cc1`, for which the inhibition is 93.6% (active).

Regarding `O=C(O)c1cc(Oc2ccc([N+](=O)[O-])cc2)cc(Oc2ccc([N+](=O)[O-])cc2)c1`, the inhibition was 60.2% (active).

With `Cc1c(C(=O)O)cnn1-c1ccc(Br)cc1`, the inhibition is 39.2% (inactive).

Turning to `NC(=S)COc1ccc(F)cc1`, the inhibition is 77.8% (active).

For `COc1cccc(-n2cc(CN(C)Cc3cc4ccccc4[nH]3)cn2)c1`, the inhibition was 41.5% (inactive).

`CCC1CCc2sc(C(=O)N=c3sccn3C)cc2C1` (configuration not stated): the inhibition is 37.3% (inactive).

Regarding `CN(CC1CCCO1)S(=O)(=O)c1ccc(C(=O)Nc2ccc3sccc3c2)cc1` (configuration not stated), the inhibition was 92% (active).

Consider `O=C(NCc1ccccc1)c1coc(Br)c1`, for which the inhibition was 41.6% (inactive).

On to `COc1cccc(-c2cc(CC(=O)N3c4ccccc4CC3C)no2)c1` (configuration not stated), for which the inhibition was 38.3% (inactive).

As for `O=C(Nc1ccc2c(c1)Cc1ccccc1-2)C1CCCO1` (configuration not stated), the inhibition was 81.9% (active).

With `Cc1ccc(CN(C)Cc2nc(CC3CC3)no2)o1`, the inhibition entry is “inactive”.

In the case of `COC(=O)C1CCN(C(=O)COc2ccc(OCc3ccccc3)cc2)CC1`, the inhibition is 81.6% (active).

For `O=C(CCc1ccc(O)cc1)N1CCOC(c2ccc(Cl)cc2)C1` (configuration not stated), the inhibition was 19.6% (inactive).

In the case of `NC(=S)NN=Cc1ccc(-c2ccc(SC(F)F)cc2)o1`, the inhibition is 103% (active).

As to `CCC(=O)c1cccc(-c2ccc(NC(C)=O)cc2)c1`, the inhibition is 78.7% (active).

For `Cc1nc(-n2nc(C3CC3)cc2NC(=O)c2ccc(F)cc2)[nH]c(=O)c1C`, the inhibition is 101% (active).

On to `COc1ccc2c(Cl)c(C(=O)n3cnc4ccccc43)sc2c1`, for which the inhibition is 94.7% (active).

For `Cc1cc(NC(=O)Cn2cnc3c(nnn3-c3cccc(F)c3)c2=O)no1`, the inhibition was 87.4% (active).

In the case of `CCCC(C)Nc1ncnc2sc3c(c12)CCC(C)C3` (configuration not stated), the inhibition was 84.8% (active).

Turning to `CCC(=O)N(c1nnc(SCC(=O)c2cc(C)n(-c3cc(C)on3)c2C)s1)C1CC1`, the inhibition was 72.7% (active).

`CC(C)(C)N=C1NN=C(c2ccc3ccccc3c2)CS1`: the inhibition was 9.77% (inactive).

As to `CN(C)CCNc1c2c(c(C#N)c3nc4ccccc4n13)CCCC2`, the inhibition was 20% (inactive).

On to `O=C(c1ccc2c(c1)CCO2)N1CCOC(c2ccc(Cl)c(Cl)c2)C1` (configuration not stated), for which the inhibition is 7.26% (inactive).

As for `S=c1[nH]nc(SCC#Cc2ccccc2)s1`, the inhibition is 47.6% (inactive).

Take `Cc1nc(C)c(CN2CCC(C(=O)Nc3ccc(Oc4ccccc4F)cc3)CC2)nc1C`: the inhibition is 82.5% (active).

For `Cc1ccc(Cc2nc(N3CCNCC3)c3c(C)nn(-c4ccccc4)c3n2)cc1`, the inhibition was 92.7% (active).

Turning to `O=C(NCCc1cc(Cl)cc(Cl)c1)c1ccc2c(c1)COCO2`, the inhibition is 25.3% (inactive).

As to `COc1ccc(Cl)cc1C(=O)Nc1cc(C)nn1-c1nc(C)cc(=O)[nH]1`, the inhibition was 101% (active).

As to `CCCc1cccc(C)c1O`, the inhibition was 42.4% (inactive).

In the case of `CCOC(=O)c1sc(N)c(C(=O)OC)c1C`, the inhibition is -1.92% (inactive).

Regarding `N#Cc1c(NC(=O)CC2(CC(=O)O)CCCC2)sc2c1CCCC2`, the inhibition result was “inactive”.

As for `Clc1ccc(-c2noc(CN3CCCN(c4ncccn4)CC3)n2)cc1`, the inhibition was 77.6% (active).

For the compound `Nc1ccn(-c2ccc(Cl)c(Cl)c2)n1`, the inhibition was 96.1% (active).

Regarding `CSc1ccc(NC(=O)c2cn[nH]n2)cc1Cl`, the inhibition is 95.5% (active).

Consider `CC(NS(=O)(=O)c1ccccc1C#N)c1ccc(-n2ccnc2)cc1` (configuration not stated), for which the inhibition is -48.9% (inactive).

For the compound `Cc1cccn2c(NC(C)(C)CC(C)(C)C)c(-c3cccc(OC(=O)c4cccc5ccccc45)c3)nc12`, the inhibition is 9.87% (inactive).

With `CNS(=O)(=O)c1cc(NC(=O)CNC(=O)C2CCCCC2)ccc1C`, the inhibition was 8.53% (inactive).

As to `N#CC(c1ccc(Cl)cc1Cl)c1cnnc2ccccc12` (configuration not stated), the inhibition is -8.73% (inactive).

For `CC(=O)N1CCc2cc(-c3nc(COc4ccccc4)sc3C)ccc21`, the inhibition is 37.8% (inactive).

In the case of `Cc1ncc(COc2ccc(-c3ccc(C#N)cc3)cc2)s1`, the inhibition is 43.5% (inactive).

`O=S(=O)(Nc1ncnc2sc3c(c12)CCC3)c1cccs1`: the inhibition is 101% (active).

On to `COc1ccc(CC(=O)N2CCC(c3nc(-c4ccc(C(F)(F)F)cc4)no3)CC2)cc1`, for which the inhibition was 76.9% (active).

Turning to `CC(=O)/C(=N/Nc1ccccc1[N+](=O)[O-])Oc1ccc(Br)cc1`, the inhibition is -28.4% (inactive).

As for `O=S(=O)(Nc1ccc2ccccc2c1)c1ccc(F)c(F)c1F`, the inhibition is 84.5% (active).

As for `Nc1cnn(Cc2ccc(Br)cc2)c1`, the inhibition was 94.8% (active).

For the compound `CC(C)CCNC(=O)CSc1nc2ccccc2o1`, the inhibition is 6.9% (inactive).

With `CCCc1cc(=O)oc2cc(O)ccc12`, the inhibition was 55.5% (active).

As to `CC(NC(=O)COc1ccccc1)c1ccccc1Cl` (configuration not stated), the inhibition is 85.4% (active).

As to `Cc1nc2cc(NC(=O)CN(C)S(=O)(=O)c3ccc(F)cc3)ccc2o1`, the inhibition was 23.8% (inactive).

With `Cc1c(C(=O)NCc2ccc(Cl)c(Cl)c2)sc(=O)n1CCc1ccccc1`, the inhibition is 35.6% (inactive).

Consider `COc1ccc(C(C)Nc2ccc(C#N)cn2)cc1F` (configuration not stated), for which the inhibition is 94.3% (active).

As to `O=S(=O)(Cc1ccccc1)c1nnnn1-c1ccccc1`, the inhibition is 101% (active).

Consider `O=C(C1CCC1)N1CCC(CCc2ccc(-c3ccccc3)cc2)CC1`, for which the inhibition was 44.8% (inactive).

For the compound `COc1ccc2c(c1)OCC(C(=O)NS(=O)(=O)c1cccs1)C2` (configuration not stated), the inhibition was 99.9% (active).

On to `O=C(NCC1CCC2(CC1)OCCO2)c1ccc(Cl)cc1F`, for which the inhibition was -19.8% (inactive).

For the compound `COC(=O)c1ccc(NS(=O)(=O)c2ccccc2Br)s1`, the inhibition is 43.4% (inactive).

With `Cn1c(-c2ccccc2)nnc1C(C#N)C(=O)C1CC=CCC1` (configuration not stated), the inhibition was 93.3% (active).

Turning to `O=C(Nc1ccc(Oc2cccnc2)cc1)C1CCN(C/C=C/c2ccccc2)CC1`, the inhibition was 28.8% (inactive).

As for `Fc1ccccc1Cc1noc(CN2CCN(c3cccc(C(F)(F)F)c3)CC2)n1`, the inhibition is 34.2% (inactive).

For `CC(C)C1=CC2=CC[C@H]3[C@](C)(CO)CCC[C@]3(C)C2CC1` (some centres not stated), the inhibition was 82.5% (active).

With `COc1cc(OC)nc(Nc2nc(C(N)Cc3ccc(F)cc3)cs2)n1` (configuration not stated), the inhibition is 71.1% (active).

Regarding `O=C(NCCc1ccc(C(F)(F)F)cc1)C1=COCCO1`, the inhibition was 28.4% (inactive).

For `O=C1C=C(Nc2ccc3ccccc3c2)CCC1`, the inhibition is 89.7% (active).

On to `CN(Cc1ccc(Cl)cc1Cl)C(=O)C1CCN(c2ccccc2[N+](=O)[O-])CC1`, for which the inhibition is 45% (inactive).

Take `O=C(NC(=S)NCCc1ccccc1)C1CCCCC1`: the inhibition is 68.9% (active).

On to `CC(=O)Nc1ccc(OCc2nnsc2Cl)cc1`, for which the inhibition is 85.4% (active).

Take `O=S(=O)(c1cccc(Cl)c1Cl)N1CCc2sccc2C1`: the inhibition was 17.2% (inactive).

For the compound `COc1cc(C=Nc2ccc3ncccc3c2)cc(OC)c1OC`, the inhibition was -5.15% (inactive).

Turning to `CCN1CCc2c(sc(NC(=O)c3ccc(OC)c(OC)c3)c2-c2nc3ccccc3s2)C1`, the inhibition was 28.1% (inactive).

Regarding `CCN(CC)S(=O)(=O)c1ccc(C(=O)Nc2nc(-c3ccccc3)cs2)cc1`, the inhibition is 35.8% (inactive).

As for `COC(=O)Nc1ccc(OCc2nc(C)c(C)s2)cc1`, the inhibition is 2.64% (inactive).

Regarding `O=C(CC1CCCC1)NCCCNC(=O)CC1CCCC1`, the inhibition is 7.09% (inactive).

Consider `Oc1c(Cl)cc(Cl)cc1C=NNc1nc2ccccc2s1`, for which the inhibition is 101% (active).

Turning to `Cc1cc(Cc2c(O)nc(N)[nH]c2=O)ccc1OC(C)C`, the inhibition was 36.4% (inactive).

As to `O=[N+]([O-])c1ccc(Oc2ccc([N+](=O)[O-])cc2)cc1`, the inhibition was 98.6% (active).

For `O=C(COC(=O)c1cc2c(s1)CCC2)NCCN1C(=O)CSC1=O`, the inhibition was 71.9% (active).

On to `O=C(Cc1cccs1)Nc1ncc(Cc2ccc(F)c(F)c2)s1`, for which the inhibition was 44.8% (inactive).

Turning to `N#Cc1c(SCc2ccccc2Cl)sc2c(=O)[nH]c(=O)[nH]c12`, the inhibition was 67.2% (active).

In the case of `N#Cc1ccc(Nc2ccc(N3CCCC3)c(F)c2)nc1`, the inhibition was 48.8% (inactive).

Turning to `CCn1c(C)c(C(=O)CN(C(=O)c2ccc(Br)cc2)C2CCCCC2)c(C)c1C(=O)OC`, the inhibition is 22.6% (inactive).

With `Cc1ccc(-c2csc(C=Cc3c(C)noc3C)n2)cc1`, the inhibition was 43.6% (inactive).

Regarding `Cc1nonc1CN(C)C(=O)c1coc(COc2cccc(C(F)(F)F)c2)n1`, the inhibition is 22.3% (inactive).

For `CN=c1scc(C)n1N=Cc1cc(Br)c(O)c(Br)c1`, the inhibition is -24.1% (inactive).

For the compound `CCc1ccc(C(=O)NCc2cccc(C(=O)Nc3ccncc3)c2)o1`, the inhibition was 51.8% (active).

With `Cn1c(=NN=CC(Cl)=Cc2ccccc2)sc2ccccc21`, the inhibition is 88.7% (active).
